In PubChem BioAssay (Tox21) one finds Potency data, which are given here for 4 compounds.

Assay [1] in a line: Nuclear factor erythroid 2-related factor 2/antioxidant responsive element (Nrf2/ARE) small molecule agonists: qHTS cell viability counter screen in human keratinocytes (AID 1919968; active = well fitted curve in the direction sought with a large enough effect in the repeat runs; an effect the other way counts as inactive or inconclusive; note: nearly all actives have a fitted effect of over 55% in size). The following applies: KeratinoSens HaCaT ARE cells viability, CellTiter-Fluor, 24 h; series mostly up to 92.4 µM. In short, it runs like this:
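In human HaCaT keratinocytes stably expressing an ARE-driven luciferase, compound exposure lasted 23 h at 37 C under 5% CO2. Viable cells are quantified with a protease-based fluorogenic reagent (CellTiter-Fluor) read 1 h after addition.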
(Quantitative high-throughput screening tests each substance at several concentrations.)

Assay [2] is described as follows: Nuclear factor erythroid 2-related factor 2/antioxidant responsive element (Nrf2/ARE) small molecule agonists: luciferase reporter gene qHTS assay in human keratinocytes (AID 1919969). Note: nearly all actives have a fitted effect of over 35% in size. Note: potency is the fitted concentration of half-maximal effect. Particulars: KeratinoSens HaCaT ARE-luciferase, luminescence, 24 h; series mostly up to 92.4 µM.
Assay [3] has as its target Gonadotropin-releasing hormone receptor (Homo sapiens) (UniProt P30968). In words: Human gonadotropin-releasing hormone receptor (GnRHR) small molecule agonists, calcium flux assay in GnRHR-HEK293 cells (AID 1920063). Note: nearly all actives have a fitted effect of over 35% in size. Particulars: calcium flux fluorescence, agonist mode; series mostly up to 57.6 µM. The method, boiled down:
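Intracellular calcium rise is the read-out: engineered human GnRHR HEK293 cells, dye-loaded, are exposed to DMSO-dissolved compounds and fluorescence at Ex/Em 480/540 is tracked for 3 min.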
(In general: Calcium flux is commonly read through the fluorescence of an indicator in the cells.)

The target in assay [4] is KiSS-1 receptor (Homo sapiens) (UniProt Q969F8). In words: Human kisspeptin (KISS1R) small molecule agonists, calcium flux assay in KISS1R-HEK293 cells (AID 1920064; active = well fitted curve in the direction sought with a large enough effect in the repeat runs; an effect the other way counts as inactive or inconclusive). The following applies: KISS1R-HEK293, calcium flux fluorescence, agonist; series mostly up to 76.8 µM. The method, boiled down:
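Concentration-response testing used 15 concentrations in triplicate on human KISS1R-expressing HEK293 cells. Calcium-dependent fluorescence (Ex/Em 480/540) was followed kinetically for 3 min after compound transfer.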

Assay [5] can be described thus: G protein-coupled receptor (GPCR) small molecule agonists, calcium flux assay: HEK293 wild type cell line counter screen (AID 1920065). The following applies: HEK293 WT calcium flux, fluorescence, agonist mode; series mostly up to 57.6 µM. The method, boiled down: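 Fluorescence intensity signals activation. After overnight (18 h) culture and a 1 h calcium dye load at 37 C, compounds are added by pin tool and the plate read at 480/540 nm for 3 min in 1 s steps.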

Assay [6] is described as follows: p53 small molecule agonists, cell-based qHTS assay with human liver microsomes (AID 1963577).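 Note: p53 response element beta-lactamase reporter cells with liver microsomes plus NADPH.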 Particulars: HCT-116 p53RE-bla with human liver microsomes, ratio, 16 h; series mostly up to 66 µM. The method, boiled down:
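16 h, 37 C exposure of p53RE-bla cells to compounds with human liver microsomes and NADPH (0.5 mg/mL final each); detection via LiveBLAzer mixture, 2 h dark at room temperature.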

A short description of assay [7]: p53 small molecule agonists, cell-based qHTS assay with rat liver microsomes (AID 1963578). Particulars: HCT-116 p53RE-bla, beta-lactamase ratio, 16 h; series mostly up to 66 µM. In short, it runs like this: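 With rat liver microsomes and NADPH present (0.5 mg/mL final each), p53RE-bla cells are treated with compound for 16 h at 37 C. LiveBLAzer detection mixture is then applied for 2 h at room temperature in the dark.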

A short description of assay [8]: p53 small molecule agonists, cell-based qHTS assay with human liver microsomes: qHTS cell viability counter screen (AID 1963579). Note: nearly all actives have a fitted effect of over 45% in size. Note: potency is the fitted concentration of half-maximal effect. Particulars: p53RE-bla HCT-116 viability, ATP luminescence, 16 h, HLM; series mostly up to 66 µM. In short, it runs like this:
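In this multiplexed counter screen, the reporter plates were subsequently treated with CellTiter-Glo so that cell viability, reflected by luminescence, could be recorded for p53RE-bla cells dosed 16 h with compounds under microsomal activation (HLM and NADPH).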

The nature of assay [9]: p53 small molecule agonists, cell-based qHTS assay with rat liver microsomes: qHTS cell viability counter screen (AID 1963580). Note: nearly all actives have a fitted effect of over 45% in size. Note: potency is the fitted concentration of half-maximal effect. The following applies: p53RE-bla HCT-116 + rat microsomes, ATP viability, 16 h; series mostly up to 66 µM. The method, boiled down: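 Cytotoxicity counter screen: intracellular ATP read by CellTiter-Glo luminescence in the p53 reporter wells. HCT-116 p53RE-bla cells were treated for 16 h at 37 C alongside rat liver microsomes and NADPH, each 0.5 mg/mL final.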

Assay [10] can be described thus: p53 small molecule agonists, cell-based qHTS assay: qHTS cell viability counter screen (AID 1963581). Note: nearly all actives have a fitted effect of over 45% in size. Particulars: p53RE-bla HCT-116 viability, ATP luminescence, 16 h; series mostly up to 66 µM. In short, it runs like this:
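Luminescence from CellTiter-Glo, reflecting ATP content, serves as the cytotoxicity measure; it is taken after the 2 h reporter substrate step in HCT-116 p53RE-bla cells dosed for 16 h at 37 C.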

A short description of assay [11]: p53 small molecule agonists, cell-based qHTS assay (AID 1963582; active = well fitted activation curve with a large enough effect in the signal ratio in the repeat runs, not every such curve was filed as active; the % refers to the signal ratio). The following applies: HCT-116 p53RE-bla reporter, beta-lactamase FRET ratio, 16 h; series mostly up to 66 µM. In short, it runs like this:
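After plating, p53RE-bla cells sat 5 h in the incubator; compounds or DMSO vehicle were pinned in; a 16 h incubation at 37 C followed; FRET substrate was added and, 2 h later at RT, fluorescence was measured.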

A short description of assay [12]: cAMP Responsive Elements (CRE) small molecule antagonists, cell-based qHTS assay (AID 1963591; active = well fitted inhibition curve with a large enough effect in the signal ratio in the repeat runs, not every such curve was filed as active; the % refers to the signal ratio). Particulars: CRE-bla HEK293T, beta-lactamase FRET ratio; series mostly up to 92.4 µM. In short, it runs like this: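 Stimulation used NKH477 at a final 0.25 uM for 3 h in compound-treated CRE-bla HEK293T cells, seeded 18 h beforehand. Reporter activity was measured with LiveBLAzer B/G FRET substrate after 2 h at room temperature.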

Assay [13] has as its target Beta-2 adrenergic receptor (Homo sapiens) (UniProt P07550). The experiment in a line: Adrenergic beta2 receptor (ADRB2) small molecule antagonists, cell-based qHTS assay (AID 1963592). Note: nearly all actives have a fitted effect of over 50% in size. Particulars: CHO-ADRB2 cells, isoproterenol-stimulated cAMP HTRF ratio, 0.5 h; series mostly up to 92.4 µM. In short, it runs like this:
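Assay format: CHO-ADRB2 cells, 18-20hr seeding at 37C/5% CO2, then compound plus 1nM isoproterenol agonist mix for 0.5hr RT. Homogeneous time-resolved fluorescence cAMP detection after 1hr, expressed as 665/615 nm ratio.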

Assay [14] deals with D(2) dopamine receptor (Homo sapiens) (UniProt P14416). In words: Dopamine D2 receptor (DRD2) small molecule agonists, cell-based qHTS assay (AID 1963594). Note: nearly all actives have a fitted effect of over 35% in size. Particulars: HEK293-DRD2 cAMP HTRF, agonist mode, 30 min; series mostly up to 92.4 µM. The method, boiled down:
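cAMP accumulation in DRD2-HEK293 cells measured by HTRF after 1 h detection; compounds added 10 min before NKH477 (200nM […]) forskolin-analogue stimulation, 30 min at room temperature, with Ro20-1724 present at 0.1 mM final.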

Assay [15] has the same target. In words: Dopamine D2 receptor (DRD2) small molecule antagonists, cell-based qHTS assay (AID 1963595; active = well fitted inhibition curve with a large enough effect in the signal ratio in the repeat runs, with a control signal flat; the % refers to the signal ratio). The following applies: HEK293-DRD2 cAMP HTRF antagonist mode; series mostly up to 92.4 µM. The method, boiled down:
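Antagonist mode in DRD2-HEK293 cells: after compound addition with 0.1 mM Ro20-1724, cells received quinpirole (12 nM) and NKH477 (200 nM) for 30 min at room temperature; HTRF cAMP read after 1 h detection.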

Assay [16] is described as follows: cAMP Responsive Elements (CRE) small molecule agonists, cell-based qHTS assay (AID 1963590). The following applies: CRE-bla HEK293T, beta-lactamase FRET ratio, 3 h; series mostly up to 92.4 µM. In short, it runs like this: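 Compound exposure lasted 3 h at 37 C/5% CO2 in CRE-bla HEK 293T cells grown in assay medium with 10% dialyzed FBS and 25 mM HEPES. Reporter signal came from LiveBLAzer B/G FRET substrate, 2 h, room temperature.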

For assay [17], the target named is Muscarinic acetylcholine receptor M1 (Homo sapiens) (UniProt P11229). The experiment in a line: Cholinergic receptor muscarinic 1 (CHRM1) small molecule antagonists, cell-based qHTS assay (AID 1963588). Note: nearly all actives have a fitted effect of over 40% in size. The following applies: CHRM1-CHO antagonist mode, calcium flux fluorescence; series mostly up to 61.5 µM. In short, it runs like this:
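Compounds were tested at 15 concentrations in three independent runs. Dye-loaded CHRM1-CHO cells were exposed 5 min at room temperature before stimulation by acetylcholine added at 50nM. Intracellular calcium was read kinetically on FDSS for 3 min.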

For assay [18] the target is unchanged. The experiment in a line: Cholinergic receptor muscarinic 1 (CHRM1) small molecule agonists, cell-based qHTS assay (AID 1963589). Note: nearly all actives have a fitted effect of over 35% in size. Particulars: CHRM1-CHO cells, agonist mode, calcium flux fluorescence; series mostly up to 76.8 µM. The method, boiled down:
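Fluorescent calcium dye reports M1 activation in stably transfected CHO cells. Compounds, 15 concentrations, added after 1 h dye loading at 37 C; kinetic reading at 1 sec intervals.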

For assay [19], the target named is 5-hydroxytryptamine receptor 2A (Homo sapiens) (UniProt P28223). In words: 5-hydroxytryptamine receptor 2A (HTR2A) small molecule agonists, cell-based qHTS assay (AID 1963587). Note: nearly all actives have a fitted effect of over 30% in size. Particulars: HTR2A-CHO cells, calcium flux fluorescence, agonist mode; series mostly up to 76.8 µM. In short, it runs like this:
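Kinetic calcium-flux fluorescence (2 min, 1 sec intervals) after compound addition in agonist mode. HTR2A-CHO cells were cultured 18 h, then dye-loaded 1 h at 37 C.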

Assay [20] concerns the target Beta-2 adrenergic receptor (Homo sapiens) (UniProt P07550). The experiment in a line: Adrenergic beta2 receptor (ADRB2) small molecule agonists, cell-based qHTS assay (AID 1963593).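 Note: CHO cells stably overexpressing human ADRB2.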 Particulars: CHO-ADRB2 cells, cAMP HTRF, 30 min; series mostly up to 92.4 µM. In short, it runs like this: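 CHO cells stably over-expressing ADRB2 were plated overnight at 37C, then dosed with compounds plus a stimulation mix containing 100uM IBMX and 25uM Ro-20-1724 for 0.5hr at room temperature. cAMP was measured by HTRF competition, 1hr.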

Results filed as inconclusive are left out. A structure can be active in one record and inactive in another. Activity calls are given as the source filed them. Unless noted, calls come from the whole dose curve.

Chain of Beta-2 adrenergic receptor (Homo sapiens) (P07550 whole entry, looked up): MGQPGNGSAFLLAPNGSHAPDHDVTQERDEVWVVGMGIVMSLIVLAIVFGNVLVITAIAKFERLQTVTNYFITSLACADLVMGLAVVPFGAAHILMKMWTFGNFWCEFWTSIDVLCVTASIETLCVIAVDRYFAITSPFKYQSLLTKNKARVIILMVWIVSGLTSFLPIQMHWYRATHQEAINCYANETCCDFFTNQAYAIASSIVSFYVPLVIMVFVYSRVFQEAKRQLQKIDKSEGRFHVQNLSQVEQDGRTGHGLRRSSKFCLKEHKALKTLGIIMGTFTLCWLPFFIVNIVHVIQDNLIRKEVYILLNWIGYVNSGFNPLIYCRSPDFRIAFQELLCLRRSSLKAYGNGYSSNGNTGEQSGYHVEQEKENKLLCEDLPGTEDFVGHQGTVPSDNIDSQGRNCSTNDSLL
Chain of Gonadotropin-releasing hormone receptor (Homo sapiens) (P30968 whole entry, looked up): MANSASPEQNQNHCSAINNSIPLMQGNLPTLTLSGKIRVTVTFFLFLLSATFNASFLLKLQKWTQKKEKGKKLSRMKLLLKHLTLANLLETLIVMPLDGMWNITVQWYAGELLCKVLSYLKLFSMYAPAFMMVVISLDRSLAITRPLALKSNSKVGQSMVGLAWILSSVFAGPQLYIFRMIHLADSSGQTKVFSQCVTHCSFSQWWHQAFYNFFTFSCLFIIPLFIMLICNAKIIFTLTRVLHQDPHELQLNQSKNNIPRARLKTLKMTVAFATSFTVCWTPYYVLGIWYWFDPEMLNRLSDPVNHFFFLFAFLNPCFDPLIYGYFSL
Chain of KiSS-1 receptor (Homo sapiens) (Q969F8 whole entry, looked up): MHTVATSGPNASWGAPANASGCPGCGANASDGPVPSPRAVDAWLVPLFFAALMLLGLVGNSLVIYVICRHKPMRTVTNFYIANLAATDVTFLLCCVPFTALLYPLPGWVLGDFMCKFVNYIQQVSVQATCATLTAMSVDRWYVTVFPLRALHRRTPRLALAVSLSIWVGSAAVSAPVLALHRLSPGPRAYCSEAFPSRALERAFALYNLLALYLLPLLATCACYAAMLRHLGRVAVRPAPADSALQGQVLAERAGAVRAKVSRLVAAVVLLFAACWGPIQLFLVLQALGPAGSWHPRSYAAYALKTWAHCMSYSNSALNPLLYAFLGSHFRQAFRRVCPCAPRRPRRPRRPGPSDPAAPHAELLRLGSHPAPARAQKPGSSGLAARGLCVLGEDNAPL
Chain of Muscarinic acetylcholine receptor M1 (Homo sapiens) (P11229 whole entry, looked up): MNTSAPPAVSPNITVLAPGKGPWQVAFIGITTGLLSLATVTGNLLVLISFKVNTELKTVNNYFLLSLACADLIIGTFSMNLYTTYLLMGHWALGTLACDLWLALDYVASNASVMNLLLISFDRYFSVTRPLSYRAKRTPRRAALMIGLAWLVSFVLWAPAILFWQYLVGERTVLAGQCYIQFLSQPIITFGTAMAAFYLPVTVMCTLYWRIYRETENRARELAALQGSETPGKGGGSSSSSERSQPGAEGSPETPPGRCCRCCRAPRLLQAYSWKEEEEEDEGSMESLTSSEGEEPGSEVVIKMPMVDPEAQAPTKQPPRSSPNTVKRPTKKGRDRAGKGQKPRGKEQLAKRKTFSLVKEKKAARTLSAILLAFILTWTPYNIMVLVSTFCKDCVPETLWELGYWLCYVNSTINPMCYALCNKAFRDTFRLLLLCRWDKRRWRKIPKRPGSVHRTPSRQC
Chain of D(2) dopamine receptor (Homo sapiens) (P14416 whole entry, looked up): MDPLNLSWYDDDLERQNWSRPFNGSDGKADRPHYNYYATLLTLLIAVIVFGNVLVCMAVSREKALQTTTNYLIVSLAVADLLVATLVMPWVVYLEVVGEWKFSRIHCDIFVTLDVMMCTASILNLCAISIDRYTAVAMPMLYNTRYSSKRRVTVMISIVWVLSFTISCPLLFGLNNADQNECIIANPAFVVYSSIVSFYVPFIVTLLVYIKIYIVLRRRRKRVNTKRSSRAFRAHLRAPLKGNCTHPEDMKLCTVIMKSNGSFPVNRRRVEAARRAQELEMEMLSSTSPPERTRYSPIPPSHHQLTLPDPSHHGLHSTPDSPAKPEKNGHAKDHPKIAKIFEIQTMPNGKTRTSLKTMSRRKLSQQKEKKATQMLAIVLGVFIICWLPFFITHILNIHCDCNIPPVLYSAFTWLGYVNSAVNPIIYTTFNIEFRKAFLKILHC
Chain of 5-hydroxytryptamine receptor 2A (Homo sapiens) (P28223 whole entry, looked up): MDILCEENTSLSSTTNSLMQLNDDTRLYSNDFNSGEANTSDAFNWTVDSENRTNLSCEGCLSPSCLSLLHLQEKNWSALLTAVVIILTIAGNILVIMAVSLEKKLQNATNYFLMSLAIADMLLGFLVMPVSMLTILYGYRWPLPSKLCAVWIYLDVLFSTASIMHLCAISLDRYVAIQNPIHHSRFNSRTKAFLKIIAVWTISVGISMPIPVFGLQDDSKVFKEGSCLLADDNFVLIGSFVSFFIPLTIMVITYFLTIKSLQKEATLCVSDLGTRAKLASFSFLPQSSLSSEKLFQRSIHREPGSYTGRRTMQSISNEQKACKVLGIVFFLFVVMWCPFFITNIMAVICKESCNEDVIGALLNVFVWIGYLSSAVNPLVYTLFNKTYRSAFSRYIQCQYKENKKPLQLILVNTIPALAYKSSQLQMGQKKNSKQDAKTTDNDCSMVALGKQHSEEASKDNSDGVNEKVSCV

With `Cc1oncc1C(=O)Nc1ccc(C(F)(F)F)cc1`, the Potency entry in assay [1], in assay [3], in assay [4], in assay [5], in assay [6] and in [7] was “inactive” in each case. Besides, the Potency entry in [10], in [11], in assay [12], in assay [13], in [14] and in assay [15] was “inactive” throughout. Further, the Potency was 27.3 µM (active) and inactive in assay [2]; 20.4 µM (active) and inactive in assay [8]; 20.4 µM (active) in assay [9].
Take `Nc1cc(-c2ccncc2)c[nH]c1=O`: the Potency result in [1], in [2], in assay [3], in assay [4], in [5] and in [6] was “inactive” each time. In addition, the Potency result in assay [7], in assay [8], in assay [9], in [10], in [11] and in [16] was “inactive” in each case. The Potency result in [12], in [13], in [14] and in assay [15] was “inactive” each time.
Turning to `C=C(C)C(=O)OCCCCCCCCCCCCC`, the Potency entry in [1], in [2], in assay [3], in assay [4], in assay [5] and in assay [6] was “inactive” throughout. The Potency result in assay [7], in assay [8], in assay [9], in [10], in [11] and in [17] was “inactive” each time. In addition, the Potency result in [18], in assay [16], in [12], in assay [13], in [14] and in assay [15] was “inactive” in each case.
Regarding `CCO[Si](C)(OCC)OCC`, the Potency entry in [1], in assay [2], in [3], in assay [4], in assay [5] and in [6] was “inactive” in each case. In addition, the Potency result in assay [7], in [8], in assay [9], in assay [10], in assay [11] and in assay [19] was “inactive” throughout. The Potency result in assay [17], in [12], in assay [13], in [20], in assay [14] and in assay [15] was “inactive” each time.
